A selection: hits, their analogues and other compounds. The true share with any hit is near 3.2%.
NCF1 inh: p47phox/p22phox peptide binding inhibitors, primary screen, biochemical, uHTS, NADPH oxidase regulatory subunit. AID 1274, 2008. inhibition, % at 24.7 µM. Neutrophil cytosol factor 1 (Homo sapiens), P14598. fluorescence polarization, 2 h. 220,000 compounds, 0.53% hits;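 active = inhibition above about 30%, limit read from the data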;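 also: 0% = p47phox with labelled peptide and 100% = labelled peptide alone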
Target sequence (P14598 whole entry, looked up): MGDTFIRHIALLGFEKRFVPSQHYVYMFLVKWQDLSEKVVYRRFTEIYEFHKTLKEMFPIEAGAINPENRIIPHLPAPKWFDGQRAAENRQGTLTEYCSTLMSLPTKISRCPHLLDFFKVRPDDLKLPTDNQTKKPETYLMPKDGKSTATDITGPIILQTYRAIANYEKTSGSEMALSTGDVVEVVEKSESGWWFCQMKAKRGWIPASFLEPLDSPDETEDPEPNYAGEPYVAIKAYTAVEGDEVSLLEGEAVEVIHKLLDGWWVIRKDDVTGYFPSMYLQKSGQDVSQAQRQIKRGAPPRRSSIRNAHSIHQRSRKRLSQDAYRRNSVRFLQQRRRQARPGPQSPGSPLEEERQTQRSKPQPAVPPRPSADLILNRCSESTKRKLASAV
Bim-Mcl-1: inhibitors of Bim peptide binding to Mcl-1, primary screen, biochemical, bead-based flow cytometry, multiplex; inhibition, % at 10 µM; Bim peptide-Mcl-1 binding; Induced myeloid leukemia cell differentiation protein Mcl-1 (Homo sapiens), Q07820; 190,000 compounds, 0.1% hits; in the data active = inhibition above about 40%;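 also: 0% = no compound tracer wells and 100% = peptide blocker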
14-3-3 Bad inh: inhibitors of 14-3-3 zeta/Bad binding, primary screen, biochemical, TR-FRET, bovine 14-3-3 zeta; inhibition, % at 21.7 µM; 220,000 compounds, 0.71% hits; TR-FRET 14-3-3zeta/Dy647-pBad peptide displacement, 1 h; 14-3-3 protein zeta/delta (Bos taurus), P63103;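 active = inhibition above about 70%, limit read from the data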;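 also: 0% = full 14-3-3 plus peptide FRET controls and 100% = background without 14-3-3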
Target sequence (P63103 whole entry, looked up): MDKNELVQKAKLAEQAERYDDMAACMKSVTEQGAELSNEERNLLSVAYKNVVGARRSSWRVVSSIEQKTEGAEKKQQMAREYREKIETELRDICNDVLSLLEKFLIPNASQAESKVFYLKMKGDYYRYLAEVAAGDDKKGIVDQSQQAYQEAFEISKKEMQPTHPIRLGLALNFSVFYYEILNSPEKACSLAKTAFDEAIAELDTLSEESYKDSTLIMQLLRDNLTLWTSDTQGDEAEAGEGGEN
Mcl1-Bid inh: Mcl-1/Bid binding inhibitors, primary screen, biochemical, TR-FRET, 1536-well. Induced myeloid leukemia cell differentiation protein Mcl-1 (Homo sapiens), Q07820. TR-FRET Mcl-1/Bid-Dy647 peptide binding. inhibition, % at 21.7 µM. 220,000 compounds, 0.97% hits;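 active = compounds that cut the binding signal by more than half at the single screening dose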;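 also: His-tagged Mcl-1 with europium anti-His antibody binding Bid BH3 peptide; 0% = Mcl-1 plus peptide wells and 100% = peptide-only wells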
Mcl1-Noxa inh: Mcl-1/Noxa binding inhibitors, primary screen, biochemical, TR-FRET, 1536-well; Induced myeloid leukemia cell differentiation protein Mcl-1 (Homo sapiens), Q07820; TR-FRET Mcl-1/Noxa peptide binding, 2 h; inhibition, % at 21.7 µM; 220,000 compounds, 1.5% hits; AID 1022, 2008;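 active = compounds that cut the protein-peptide binding signal by more than 50% relative to plate controls in a single-dose test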;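 also: His-tagged Mcl-1 with rhodamine Noxa BH3 peptide and terbium anti-His antibody; 0% = Mcl-1 plus Noxa peptide wells and 100% = peptide-only wells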
Numbers without * were called inactive; / = not tested or not shown; [ ] = dose if it differs, or a comment.

SMILES | NCF1 inh | Bim-Mcl-1 | 14-3-3 Bad inh | Mcl1-Bid inh | Mcl1-Noxa inh
CCOC(=O)Cn1c(=O)c(-c2ccccc2NC)nc2ccccc21 | 39.2* | -1.0 | -7.0 | -103.0 | -11.9
COC(=O)c1ccc2c(=O)n(CC3CCCO3)c(SCC(=O)Nc3ccc(OC)cc3OC)nc2c1 (centres undefined) | 30.8* | / | 12.2 | 56.9* | -39.1
CC(C)(C)OC(=O)NC(Cc1ccccc1)C(=O)O (centres undefined) | -5.6 | / | 23.1 | 59.6* | 35.6
O=C(Nc1ccc(N2CCCC2)cc1)c1ccc(Br)o1 | 3.0 | 3.0 | 22.2 | -9.6 | 93.9*
CCOC(=O)CSc1nc2cc(C(=O)N3CCC(C(N)=O)CC3)ccc2c(=O)n1C1CCCCC1 | 3.3 | -2.0 | -0.6 | 5.3 | 7.7
CC(C(=O)N1CCN(Cc2ccc3c(c2)OCO3)CC1)c1ccc([N+](=O)[O-])cc1 (centres undefined) | -6.7 | -1.0 | 2.9 | -25.3 | 6.8
Cc1cc(-c2ccccc2)nc2oc(C(=O)NN)c(N)c12 | 47.4* | / | -0.2 | -39.0 | 25.6
Cc1cccc(-n2c(O)c(C=Nc3ccccc3-c3n[nH]c(=S)[nH]c3=O)c3ccccc3c2=O)n1 | -11.7 | / | -6.0 | -19.8 | 45.3
N=C1/C(=C\c2ccc(SCc3ccccc3)o2)C(=O)N=C2SC=NN12 | -37.2 | 0.0 | -7.7 | -21.1 | -1.7
CCOC(=O)c1nn(-c2ccccc2)c(=O)c(C#N)c1C | -4.6 | 2.0 | 5.1 | 21.1 | -1.7
Oc1ccc(-c2cn3c(n2)SCC3)cc1O | 6.8 | 7.0 | -7.4 | -133.6 | 95.2*
COc1ccc(N/C(=C(/C(Cl)=C(Cl)Cl)[N+](=O)[O-])n2nnc3ccccc32)cc1 | -3.4 | 0.0 | 78.6* | 91.4* | 43.4
COc1ccc(CN2C(=O)c3c(c(C)n(C)c3C)C2C(=O)NC2CCC(C)CC2)cc1 (centres undefined) | -3.8 | 0.0 | 54.5 | -36.5 | -22.4
C=C(C)CSc1nnc(CCCCCNC(=O)OC(C)(C)C)o1 | -2.4 | / | -9.2 | -37.6 | -4.0
COc1cccc(C(=O)COC(=O)CCC(=O)NC2CCCCC2)c1 | -1.6 | 0.0 | -7.8 | -21.4 | -17.6
S=c1[nH]nc(-c2ccccc2)n1/N=C/c1ccc(-c2ccccc2Cl)o1 | 14.4 | -3.0 | 26.2 | 34.1 | 63.9*
O=C(NCc1cccc(Cl)c1)c1ccc(-c2csnn2)cc1 | 115.5* | / | -5.6 | -8.8 | -23.6
C/C(=N\NC(=O)c1cc(-c2cccc([N+](=O)[O-])c2)n[nH]1)c1ccccc1O | 16.1 | 0.0 | 54.9 | 73.2* | 58.4*
C=CCn1c(=S)sc2c(=O)[nH]cnc21 | -0.9 | / | -14.6 | -20.2 | 7.1
CN(C)S(=O)(=O)c1cccc(NC(=O)COC(=O)CNC(=O)c2ccccc2F)c1 | 1.4 | / | -0.5 | -9.7 | 21.6
O=C(Cc1sc(-c2ccccc2Cl)nc1-c1ccccc1)Nc1ccc(F)cc1 | -7.5 | 0.0 | -6.9 | -1.8 | -6.7
c1ccc(Oc2c3ccccc3nc3ccccc23)cc1 | -15.2 | / | -2.6 | -44.4 | 7.7
COc1cccc(N2CCN(CC(=O)NC(=O)NCc3ccco3)CC2)c1 | -12.9 | 1.0 | 1.3 | -50.1 | 62.1*
O=C(Nc1ccccc1)C1CCN(C(=O)c2ccc([N+](=O)[O-])cc2)CC1 | -7.3 | 3.0 | 47.4 | -15.0 | 0.5
CN(c1ccccc1)S(=O)(=O)c1cccc(NC(=O)CSc2ncc(C(F)(F)F)cc2Cl)c1 | -29.5 | -1.0 | -0.1 | 1.1 | -14.7
SMILES | NCF1 inh | Bim-Mcl-1 | 14-3-3 Bad inh | Mcl1-Bid inh | Mcl1-Noxa inh
O=C(NCc1cccnc1)c1ccc(S(=O)(=O)N2CCCCC2)cc1 | -2.2 | 0.0 | -12.9 | 8.7 | 23.6
O=c1c(C(c2ccc(Br)cc2)c2c(O)nc3n(c2=O)CCCS3)c(O)nc2n1CCCS2 | -12.7 | / | 0.1 | -33.0 | 6.5
CC(C)c1nc(SCC(=O)N2CC(=O)Nc3ccccc32)c2ccccc2n1 | -5.8 | 0.0 | -3.9 | -10.5 | -1.1
CS(=O)(=O)N1CCC(C(=O)N2CCN(C(c3ccccc3)c3ccccc3)CC2)CC1 | -8.5 | 0.0 | -1.1 | -26.1 | 7.9
CCCCn1c(=O)[nH]c(=O)c2c1nc(-c1cc3c(cc1Br)OCO3)n2C | 0.6 | -28.0 | -10.2 | -18.4 | -8.8
COc1cccc(NC(=O)C(NCC2CCCCC2)c2ccccc2)c1 (centres undefined) | -2.7 | -4.0 | 83.5*[fluorescence artefact?] | 30.8 | 21.1
COc1cc(CNCc2ccncc2)cc(Br)c1OCc1ccccc1F | -8.5 | 0.0 | 83.0* | 55.1* | 36.4
O=C(Cn1c(C(F)(F)F)nc2ccccc21)N/N=C/c1ccco1 | -6.0 | -7.0 | -6.3 | -4.0 | -14.7
O=C(Nc1cccc(NC(=O)c2ccc(Br)o2)n1)c1ccc(Br)o1 | 11.3 | 1.0 | 75.0* | -11.2 | -35.4
COc1ccc(C(=O)Nc2ccc(N3CCCC3)cc2)cc1 | 10.4 | -2.0 | / | -46.6 | 86.3*
Cc1occc1C(=O)NNC(=O)Nc1ccc([N+](=O)[O-])cc1 | -1.8 | 0.0 | -11.1 | 82.1* | 4.0
Fc1ccc(CNc2nc(-c3ccccc3)nc3ccccc23)cc1 | -26.8 | 0.0 | -0.8 | 7.7 | 4.0
CCN(CC)c1ccc2c(c1)CCCN2 | -3.8 | 14.0 | 11.2 | -55.3 | 69.0*
COc1ccc(-n2c(=O)cc(N3CCOCC3)[nH]c2=O)cc1 | 4.0 | -3.0 | 2.9 | 91.6* | 10.3
NC(=S)N/N=C1/CCSc2ccc3ccccc3c21 | -5.1 | 2.0 | -2.1 | -64.5 | 13.7
CC(C)c1ccc(/C=N/NC(=O)C(=O)NCCCN2CCOCC2)cc1 | 6.7 | -2.0 | -10.7 | 0.2 | 6.9
O=C(O)CCN1C(=O)/C(=C/c2ccc(-c3nc4ccccc4s3)o2)SC1=S | 8.4 | 9.0 | 22.2 | 94.2* | 104.2*
O=C(COc1ccc([N+](=O)[O-])cc1)Nc1ccc(C(=O)Nc2ccccc2C(=O)O)cc1 | 48.2* | 4.0 | 11.7 | -1.0 | 25.0
CCn1c(CSc2nccn2C)nc2cc(C(=O)O)ccc21 | -5.0 | -2.0 | 71.9* | -9.3 | 18.7
Cc1ccc2c(c1)c1c3n2CCCNC3CCC1 (centres undefined) | -7.4 | -6.0 | -3.5 | 63.4* | 2.2
Cc1ccc(S(=O)(=O)c2nnn(-c3cccc(F)c3)c2N)cc1 | -3.5 | -4.0 | 1.4 | -23.3 | 1.1
O=C1C2C3C=CC(C4CC34)C2C(=O)N1/N=C/c1ccc(-c2ccc([N+](=O)[O-])cc2)o1 (centres undefined) | -25.3 | 1.0 | 1.8 | -14.5 | 9.6
O=c1c(C(c2c(O)nc3n(c2=O)CCS3)c2cccc3ccccc23)c(O)nc2n1CCS2 | -25.0 | 1.0 | 58.4 | -11.3 | 53.4*

Assay outcomes as filed in PubChem BioAssay.
